This is one part of the list. Values without a mark were called inactive. Activity calls are given as the source filed them.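 How the source made its calls: active means percent activation above the mean of DMSO-only control wells plus 3 SD of those wells (cut at about 18% in these data); inactive means the rest.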
Molecular target: Neuropeptide Y receptor type 1 (Homo sapiens) (UniProt P25929)
Assay: NPY-Y1 direct agonists without NPY, confirmation, counter-screen for NPY-Y1 potentiator project, cell-based, fluorescence (AID 1697);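 further: cells challenged with isoproterenol plus Ro 20-1724 with no NPY in test wells; Y1 agonism lowers isoproterenol-driven cAMP and reduces probe fluorescence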
Details: HEK293 Y1-CNGC, membrane potential fluorescence, agonist mode; at 3.6 µM; hits give high values

Neuropeptide Y receptor type 1 (Homo sapiens), sequence (P25929 whole entry, looked up): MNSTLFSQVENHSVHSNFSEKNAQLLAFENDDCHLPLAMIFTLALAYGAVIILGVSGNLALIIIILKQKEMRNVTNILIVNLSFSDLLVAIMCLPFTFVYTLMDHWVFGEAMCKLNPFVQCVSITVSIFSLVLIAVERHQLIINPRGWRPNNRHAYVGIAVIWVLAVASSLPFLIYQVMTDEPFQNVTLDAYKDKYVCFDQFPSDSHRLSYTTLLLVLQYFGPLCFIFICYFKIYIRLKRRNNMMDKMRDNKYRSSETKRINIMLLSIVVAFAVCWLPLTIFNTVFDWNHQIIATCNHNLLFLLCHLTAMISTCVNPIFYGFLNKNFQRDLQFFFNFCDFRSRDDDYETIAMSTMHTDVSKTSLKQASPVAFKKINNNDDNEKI

Row | SMILES | activation
1 | CSC1=NP(=S)(SC)N(C)c2nc3n(c21)CCC3 (configuration not stated) | 9.49%
2 | Cc1nn(Cc2ccccc2Cl)c(Cl)c1C(=O)OC(C(=O)NC(N)=O)C(C)C (configuration not stated) | 30.6% (active)
